Data reported in PubChem BioAssay.
Values joined by “and” are separate entries in the source; they are usually repeats but may differ in a detail not shown here. Equal entries are not always repeated. A structure can be active in one record and inactive in another. Active and inactive are the calls of the source.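 How the source made its calls, unless noted: active means thallium flux through the channel raised or lowered by more than 3 SD from vehicle-only wells, actives on both sides; inactive means the rest.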

How the values were obtained:
[1] = tested on: Hepatitis C virus NS3 helicase; experiment: blockers of NS3h binding to DNA – biochemical, fluorescence polarization, NIH Clinical Collection, primary screen (AID 743270; call rule not given here); conditions: NS3 helicase binding to Cy5-dT15 DNA, stronger effect = higher value, concentration not given here
[2] = target: Single-stranded DNA-binding protein (Escherichia coli (strain K12)) (UniProt P0AGE0); experiment: SSB-ssDNA binding inhibitors – biochemical, fluorescence polarization, NIH Clinical Collection, counter-screen for HCV NS3 helicase inhibitor project (AID 743271; in the data active means inhibition above about 28%); conditions: E. coli SSB-DNA binding, stronger effect = higher value, concentration not given here
[3] = compounds distorting NS3 helicase fluorescence signal – biochemical, NIH Clinical Collection, artefact control for HCV NS3 helicase inhibitor project (AID 743272; call rule not given here;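 further: HCV NS3 helicase with a Cy5 labelled single stranded DNA probe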); conditions: fluorescence interference counterscreen, HCV NS3 helicase assay; stronger effect = lower value
[4] = Wnt pathway potentiators raising nuclear beta-catenin – imaging, WNT3A-conditioned medium, mouse C2C12, NPC library, primary screen (AID 1117326; in the data active means nuclear beta-catenin stimulation mostly above about 4.2%, no sharp cut-off; inactive means mostly below about 10%); conditions: stronger effect = higher value
[5] = stimulators of insulin release from INS-1E, primary screen, cell-based, 5 mM glucose, NPC library (AID 1117329;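 active means compound raises insulin release from rat beta cells at 5 mM glucose, no numeric limit stated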); conditions: rat INS-1E insulin secretion, at 10 µM, stronger effect = higher value
[6] = growth inhibition of GSK3B-pretreated HCT116 cells – cell-based, CellTiter-Glo, 0.2 to 20 µM (AID 1117336;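 active means compounds lowering colon cancer cell viability after pretreatment blocking the GSK3B kinase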); conditions: HCT116 viability after GSK3B inhibitor, at 20 µM, stronger effect = higher value
[7] = inhibition of endothelial tube formation, primary screen, imaging, VEGF stimulated, CD31 staining, tube area, NPC library (AID 1117340;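 active means compound that reduces growth-factor-driven endothelial tube area in a mixed cell culture, no cutoff stated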); conditions: VEGF-stimulated ADSC/ECFC co-culture, at 10 µM, stronger effect = higher value
[8] = GLP1 release stimulators, primary, NCI-H716, NPC library (AID 1117341;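 active means compound raises GLP1 secretion from the human gut endocrine cells, with no numeric limit stated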); conditions: NCI-H716 cells, at 10 µM, stronger effect = higher value
[9] = HCT116 colon cancer cell growth inhibition, primary screen, CellTiter-Glo luminescence, NPC library (AID 1117342;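 active means compounds that lower survival of HCT116 colon cancer cells in the luminescence readout, no numeric limit stated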); conditions: at 20 µM (top of the series)
[10] = reduced SW480 viability measured with CellTiter-Glo, NPC library, primary (AID 1117343;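 active means compounds that lower viability of the colon cancer cells in the luminescence readout, with no numeric limit stated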); conditions: CellTiter-Glo luminescence; at 20 µM (top of the series)
[11] = NPC library primary testing for decreased DLD-1 cell viability via CellTiter-Glo (AID 1117346;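 active means compounds that lower survival of DLD-1 colon cancer cells in the luminescence readout, no cutoff given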); conditions: DLD-1 viability, CellTiter-Glo luminescence; at 20 µM (top of the series)
[12] = target: 6-phosphogluconate dehydrogenase, decarboxylating (Homo sapiens) (UniProt P52209); experiment: inhibition of human phosphogluconate dehydrogenase – biochemical, recombinant enzyme, NADPH absorbance, primary screen (AID 1159550;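 active means at least 20% inhibition of 6-phosphogluconate dehydrogenase activity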); conditions: recombinant 6PGD, NADPH absorbance 341 nm; at 10 µM; stronger effect = higher value
Sequence of 6-phosphogluconate dehydrogenase, decarboxylating (Homo sapiens) (P52209 whole entry, looked up): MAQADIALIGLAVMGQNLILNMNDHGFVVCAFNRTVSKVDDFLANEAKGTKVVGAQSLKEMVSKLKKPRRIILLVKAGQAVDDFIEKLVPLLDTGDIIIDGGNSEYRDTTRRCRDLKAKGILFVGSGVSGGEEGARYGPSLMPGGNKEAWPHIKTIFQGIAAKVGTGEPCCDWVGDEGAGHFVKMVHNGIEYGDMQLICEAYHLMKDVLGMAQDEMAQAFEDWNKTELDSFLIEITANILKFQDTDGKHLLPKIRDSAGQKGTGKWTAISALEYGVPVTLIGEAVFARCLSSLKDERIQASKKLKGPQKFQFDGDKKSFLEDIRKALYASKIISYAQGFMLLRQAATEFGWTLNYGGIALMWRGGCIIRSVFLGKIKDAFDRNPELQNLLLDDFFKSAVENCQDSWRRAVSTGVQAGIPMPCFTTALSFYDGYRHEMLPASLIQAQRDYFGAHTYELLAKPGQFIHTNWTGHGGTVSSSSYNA

[13] = MELAS cybrid and Rieske KO viability enhancers – cell-based, MELAS cybrids, Rieske KO mouse fibroblasts, CellTiter-Glo, primary screen (AID 1508586;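 active means mean z-score across replicates of 1.96 or higher in either the MELAS or the Rieske mutant cell line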;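 further: z relative to plate mean and SD of compound and empty wells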); conditions: low glucose
[14] = target: NAD(+) hydrolase SARM1 (Homo sapiens) (UniProt Q6SZW1); experiment: blocking NAD cleavage by SARM1 SAM-TIR – cell lysate, NAD-Glo luminescence (AID 1508614;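 active means compound whose remaining NAD level is above about 45 nM, limit read from the data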); conditions: SAM-TIR HEK293T lysate NADase, at 1 µM, stronger effect = higher value
Sequence of NAD(+) hydrolase SARM1 (Homo sapiens) (Q6SZW1 whole entry, looked up, the tested form may be a part): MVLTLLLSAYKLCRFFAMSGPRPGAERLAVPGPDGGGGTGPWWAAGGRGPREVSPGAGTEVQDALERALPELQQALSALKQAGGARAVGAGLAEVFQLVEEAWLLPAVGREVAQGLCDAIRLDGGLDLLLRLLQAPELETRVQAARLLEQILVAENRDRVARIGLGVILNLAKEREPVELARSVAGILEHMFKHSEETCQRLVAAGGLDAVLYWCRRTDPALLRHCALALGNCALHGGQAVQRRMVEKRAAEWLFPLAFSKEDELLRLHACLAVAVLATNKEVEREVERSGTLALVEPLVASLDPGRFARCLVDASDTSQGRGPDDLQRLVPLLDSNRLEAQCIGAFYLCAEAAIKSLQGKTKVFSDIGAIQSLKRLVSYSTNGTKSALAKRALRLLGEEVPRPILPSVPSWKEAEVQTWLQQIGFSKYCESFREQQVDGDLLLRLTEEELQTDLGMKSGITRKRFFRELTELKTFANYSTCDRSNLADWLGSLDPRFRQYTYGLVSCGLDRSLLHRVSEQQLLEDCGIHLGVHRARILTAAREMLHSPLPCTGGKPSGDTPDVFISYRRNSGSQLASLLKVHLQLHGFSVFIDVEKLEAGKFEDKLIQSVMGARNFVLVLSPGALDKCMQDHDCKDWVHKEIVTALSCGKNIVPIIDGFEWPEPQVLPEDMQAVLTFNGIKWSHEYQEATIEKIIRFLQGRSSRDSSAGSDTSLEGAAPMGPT

[15] = target: Mitogen-activated protein kinase 7 (Homo sapiens) (UniProt Q13164); experiment: Gal4-ERK5 driven luciferase induction – cell-based, HTS, primary screen (AID 1508626;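 active means luciferase signal above three times the same-plate solvent-only control wells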;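 further: luciferase driven by Gal4-ERK5 fusion binding five Gal4 sites before minimal TATA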); conditions: HeLa Gal4-ERK5 transactivation, 18 h, at 5 µM, stronger effect = higher value
Sequence of Mitogen-activated protein kinase 7 (Homo sapiens) (Q13164 whole entry, looked up, the tested form may be a part): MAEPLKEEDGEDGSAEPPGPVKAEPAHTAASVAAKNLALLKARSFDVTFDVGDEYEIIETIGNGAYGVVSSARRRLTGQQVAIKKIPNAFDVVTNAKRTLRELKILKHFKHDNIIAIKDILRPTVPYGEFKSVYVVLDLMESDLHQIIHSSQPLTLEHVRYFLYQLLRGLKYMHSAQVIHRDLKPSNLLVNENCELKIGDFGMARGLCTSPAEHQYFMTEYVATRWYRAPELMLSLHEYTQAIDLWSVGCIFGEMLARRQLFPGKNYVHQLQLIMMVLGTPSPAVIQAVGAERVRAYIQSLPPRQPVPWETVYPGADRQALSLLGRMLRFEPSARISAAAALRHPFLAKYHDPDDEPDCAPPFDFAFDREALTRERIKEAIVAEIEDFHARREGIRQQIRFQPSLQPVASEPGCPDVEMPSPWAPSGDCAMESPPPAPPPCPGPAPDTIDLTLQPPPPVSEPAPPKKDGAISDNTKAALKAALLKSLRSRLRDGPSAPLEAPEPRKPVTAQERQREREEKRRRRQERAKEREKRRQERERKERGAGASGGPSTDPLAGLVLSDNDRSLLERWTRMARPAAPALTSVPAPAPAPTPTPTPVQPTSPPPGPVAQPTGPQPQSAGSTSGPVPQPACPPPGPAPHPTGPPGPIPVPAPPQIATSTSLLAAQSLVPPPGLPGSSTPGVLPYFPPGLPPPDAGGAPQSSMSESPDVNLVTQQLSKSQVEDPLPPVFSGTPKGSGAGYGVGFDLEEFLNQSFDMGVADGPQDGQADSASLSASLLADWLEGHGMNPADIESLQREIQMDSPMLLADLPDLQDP

[16] = tested on: F380Y; experiment: BK channel mutant inhibitors and activators – cell-based, U2OS BacMam, thallium flux, beta subunits, selectivity assay, profiling panel (AID 1259406); conditions: U2OS BacMam BK variants, at 30 µM;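 further: initial slope of Thallos dye fluorescence rise after thallium is added; log ratio against the mean of 0.3% DMSO vehicle wells on the same plate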
[17] = tested on: F380Y/beta2Delta; experiment: as above; conditions: U2OS BacMam BK variants, at 30 µM
[18] = target: Calcium-activated potassium channel subunit alpha-1 (Homo sapiens) + Leucine-rich repeat-containing protein 26 (Homo sapiens) (UniProt Q12791+Q2I0M4); experiment: as above; conditions: U2OS BacMam BK variants, F380Y/Slo1WT/gamma1, at 30 µM
Sequence of Calcium-activated potassium channel subunit alpha-1 (Homo sapiens) + Leucine-rich repeat-containing protein 26 (Homo sapiens) (Q2I0M4 whole entry, looked up, one chain of several): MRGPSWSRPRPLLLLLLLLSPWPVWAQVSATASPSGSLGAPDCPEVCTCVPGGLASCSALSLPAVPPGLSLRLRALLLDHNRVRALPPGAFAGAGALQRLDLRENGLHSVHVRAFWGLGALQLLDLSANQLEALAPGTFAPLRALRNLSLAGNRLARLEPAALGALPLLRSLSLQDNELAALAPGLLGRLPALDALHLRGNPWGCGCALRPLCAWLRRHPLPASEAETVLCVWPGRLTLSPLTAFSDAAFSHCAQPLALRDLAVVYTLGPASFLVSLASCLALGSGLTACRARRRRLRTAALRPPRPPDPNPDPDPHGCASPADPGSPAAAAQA

[19] = viability loss with induced miR-34 in A549 – imaging, A549 dox-inducible miR-34, nuclei and caspase counts, primary screen (AID 1347080;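 active means compounds whose cell count with miR-34 switched on is under 0.7 times the count with it off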); conditions: A549 miR-34 inducible, Hoechst nuclei count, 48 h
[20] = EMT-state selective cytotoxicity in co-culture – imaging, PC-3E GFP, TEM4-18 mCherry, primary screen (AID 1345086;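 active means compounds killing one labelled cell type while sparing the other, by normalised counts and ratio limits, not self-fluorescent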;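 on all read-outs here: cells exposed to compound for 72 h before imaging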;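 on red/green cell ratio (normalised): normalised mesenchymal count divided by normalised epithelial count so high means epithelial killing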); conditions: PC-3E GFP / TEM4-18 mCherry co-culture, imaging cell counts, at 1 µM; for red/green cell ratio (normalised): actives lie on both sides, counts scaled to control wells, 1 = unselective
[21] = MELAS cybrid survival, CellTiter-Glo 48 h, stronger effect = higher value
[22] = Rieske KO mouse fibroblast survival, CellTiter-Glo 72 h
[23] = stronger effect = lower value, cell number ratio, induced over uninduced
[24] = measured here: relative caspase fold change +Dox/-Dox
[25] = measured here: total cells with miR-34 induction, stronger effect = lower value
[26] = measured here: total cells without miR-34 induction
[27] = measured here: epithelial PC-3E GFP cell survival
[28] = measured here: mesenchymal TEM4-18 mCherry cell survival

OCCN1C[C@H](O)[C@@H](O)[C@H](O)[C@H]1CO
inactive: inhibition [1] -1.98% | inhibition [2] -4.72% | fluorescence ratio [3] 0.93 | nuclear beta-catenin stimulation ([4]; at 10 µM) -2.3% | insulin secretion stimulation [5] 5.4% | viability decrease [6] -1.6% | tube area decrease [7] 0.1% | GLP1 secretion stimulation [8] -1.4% | inhibition of viability [9] 0.6% | viability decrease (inhibition) [10] -1.7% | viability decrease (inhibition) [11] 0.1% | inhibition [12] 6.33% | z-score [13, 21] 0.074 | remaining NAD [14] 10 nM | luciferase signal [15] 80 AU | log fold change Tl+ flux [16] -0.0502 | log fold change Tl+ flux [17] -0.0041 | log fold change Tl+ flux [18] -0.0394
0.78: z-score [13, 22]
-1%: nuclear beta-catenin stimulation ([4]; stimulation, at 2 µM)

C[C@]12CCC(=O)C=C1CC[C@@H]1[C@@H]2[C@@H](O)C[C@@]2(C)[C@H]1CC[C@]2(O)C(=O)COC(=O)CCC(=O)O
7160: cell count [19, 25]
7270: cell count [19, 26]
3%: nuclear beta-catenin stimulation ([4]; stimulation, at 2 µM)
1.65: fold change [19, 24]
inactive: inhibition [1] -1.36% | inhibition [2] -0.48% | fluorescence ratio [3] 1 | nuclear beta-catenin stimulation ([4]; at 10 µM) 0.9% | insulin secretion stimulation [5] 1.4% | viability decrease [6] 0.2% | tube area decrease [7] 5.6% | GLP1 secretion stimulation [8] -1.5% | inhibition of viability [9] 6.6% | viability decrease (inhibition) [10] -13.6% | viability decrease (inhibition) [11] 13.1% | inhibition [12] 1.94% | fold change [19, 23] 0.985 | remaining NAD [14] 10 nM | luciferase signal [15] 96 AU | log fold change Tl+ flux [16] 0.0328 | log fold change Tl+ flux [17] 0.00491 | log fold change Tl+ flux [18] 0.0102

CCOc1ccc2ccccc2c1C(=O)N[C@@H]1C(=O)N2[C@@H]1SC(C)(C)[C@@H]2C(=O)O
0.1%: nuclear beta-catenin stimulation ([4]; stimulation, at 2 µM)
inactive: inhibition [1] -10.4% | inhibition [2] -6.58% | fluorescence ratio [3] 0.98 | nuclear beta-catenin stimulation ([4]; at 10 µM) -0.5% | insulin secretion stimulation [5] 0.3% | viability decrease [6] -12.1% | tube area decrease [7] -14.5% | GLP1 secretion stimulation [8] -2.2% | inhibition of viability [9] -10.6% | viability decrease (inhibition) [10] 39.8% | viability decrease (inhibition) [11] -29.8% | inhibition [12] -5.14% | fold change [19, 23] 1.06 and 0.86 | z-score [13, 21] 0.661 | remaining NAD [14] 10 nM | luciferase signal [15] 76 AU | log fold change Tl+ flux [16] -0.0205 | log fold change Tl+ flux [17] -0.0424 | log fold change Tl+ flux [18] 0.0363
-0.47: z-score [13, 22]
9950 and 9060: cell count [19, 25]
9360 and 10500: cell count [19, 26]
0.823 and 1.09: fold change [19, 24]

CCCSc1ccc2nc(NC(=O)OC)[nH]c2c1
24.2%: nuclear beta-catenin stimulation ([4]; stimulation, at 2 µM)
2.78 (active) and -2.05 (inactive): z-score [13, 21]
0.0317 and -0.672 and 1.64: z-score [13, 22]
0.26: normalised cell number [20, 27]
inactive: inhibition [1] -2.27% | inhibition [2] -1.24% | fluorescence ratio [3] 1.01 | insulin secretion stimulation [5] -1% | GLP1 secretion stimulation [8] 0.9% | inhibition [12] -6.38% | red/green cell ratio (normalised) [20] 0.93 | remaining NAD [14] 10 nM | log fold change Tl+ flux [16] -0.0721 | log fold change Tl+ flux [17] 0.0117 | log fold change Tl+ flux [18] -0.0345
active: nuclear beta-catenin stimulation ([4]; at 10 µM) 49% | viability decrease [6] 87.3% | tube area decrease [7] 102% | inhibition of viability [9] 76% | viability decrease (inhibition) [10] 86.6% | viability decrease (inhibition) [11] 56.7% | luciferase signal [15] 368 AU
0.24: normalised cell number [20, 28]

C[C@H](CCC(=O)O)[C@H]1CC[C@H]2[C@@H]3C(=O)C[C@@H]4CC(=O)CC[C@]4(C)[C@H]3CC(=O)[C@]12C
inactive: inhibition [1] 3.28% | inhibition [2] 2.76% | fluorescence ratio [3] 0.9 | nuclear beta-catenin stimulation ([4]; at 10 µM) -0.3% | insulin secretion stimulation [5] 1.3% | viability decrease [6] -1% | tube area decrease [7] 15.1% | GLP1 secretion stimulation [8] 0.2% | inhibition of viability [9] -5.2% | viability decrease (inhibition) [10] 5.6% | viability decrease (inhibition) [11] -16% | inhibition [12] -0.558% and -4.79% | fold change [19, 23] 0.903 | z-score [13, 21] 1.02 | remaining NAD [14] 10 nM | luciferase signal [15] 100 AU and 64 AU | log fold change Tl+ flux [16] -0.0147 | log fold change Tl+ flux [17] 0.00244 | log fold change Tl+ flux [18] -0.0617
0.185: z-score [13, 22]
0%: nuclear beta-catenin stimulation ([4]; stimulation, at 2 µM)
10200: cell count [19, 26]
9210: cell count [19, 25]
1.51: fold change [19, 24]

c1ccc2c(CC3=NCCN3)cccc2c1
1.1%: nuclear beta-catenin stimulation ([4]; stimulation, at 2 µM)
-0.0845 and -0.183 and -0.115: z-score [13, 22]
1.03: normalised cell number [20, 27]
0.86: normalised cell number [20, 28]
inactive: inhibition [1] -3.18% | inhibition [2] -2.76% | fluorescence ratio [3] 1.02 | nuclear beta-catenin stimulation ([4]; at 10 µM) 0.4% | insulin secretion stimulation [5] -1.7% | viability decrease [6] -2.25% | tube area decrease [7] 20.2% | GLP1 secretion stimulation [8] 2.8% | inhibition of viability [9] -0.7% | viability decrease (inhibition) [10] 19.7% | viability decrease (inhibition) [11] 8% | inhibition [12] -9.35% | red/green cell ratio (normalised) [20] 0.84 | z-score [13, 21] -0.272 and 0.214 and 0.142 | remaining NAD [14] 10 nM | luciferase signal [15] 44 AU | log fold change Tl+ flux [16] -0.0182 | log fold change Tl+ flux [17] -0.014 | log fold change Tl+ flux [18] 0.0291

Cc1onc(-c2ccccc2)c1-c1ccc(S(N)(=O)=O)cc1
active: viability decrease (inhibition) [10] 54%
inactive: inhibition [1] -1.19% | inhibition [2] -2.41% | fluorescence ratio [3] 0.93 | nuclear beta-catenin stimulation ([4]; at 10 µM) 1.5% | insulin secretion stimulation [5] -0.9% | viability decrease [6] -37.3% | tube area decrease [7] 32.7% | GLP1 secretion stimulation [8] 4.8% | inhibition of viability [9] 33.5% | viability decrease (inhibition) [11] 32.5% | inhibition [12] -1.63% | fold change [19, 23] 0.904 and 0.903 | z-score [13, 21] -0.154 and 0.659 | luciferase signal [15] 64 AU | log fold change Tl+ flux [16] 0.0649 | log fold change Tl+ flux [17] 0.0548 | log fold change Tl+ flux [18] 0.00659
9820 and 8900: cell count [19, 26]
1.6%: nuclear beta-catenin stimulation ([4]; stimulation, at 2 µM)
-0.131 and 0.628: z-score [13, 22]
8880 and 8040: cell count [19, 25]
1.68 and 0.72: fold change [19, 24]
